# S2 tox: Viability Counterscreen for Primary qHTS for Inhibitors of ATXN expression; S2 cells (HEK-293 line with an ATXN2-luciferase reporter) viability, CellTiter-Fluor protease fluorescence, 24 h; 0.49% of 400,000 active; AID 651635, 2014; Potency, µM (highest dose often 56.7 µM), hits mostly cytotoxic; further: potency means the concentration at half of the fitted maximal effect; nearly all actives have a fitted effect of over 40% in size
# ATXN2 expr inh: Primary qHTS for Inhibitors of ATXN expression; Potency, µM (doses to about 57 µM), for the others: top-dose activity change, negative = inhibition, actives largely listed as inhibitors; HEK-293 ATXN2-luciferase reporter, luminescence, 24 h; 0.72% of 360,000 active; further: potency means the concentration at half of the fitted maximal effect; on the % scale 0 is the no-effect control and ±100 the full control effect; nearly all actives have a fitted effect of over 55% in size
#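 qHTS (up to 57 uM final) was run with 24 h compound exposure of reporter cells at 37 °C. Each well was multiplexed: SteadyGlo luminescence measured ATXN2-luciferase expression after a fluorogenic Gly-Phe-AFC viability readout (25 uM final).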
# HepG2 viability: qHTS for Inhibitors of TGF-b: Cytotox Counterscreen; HepG2 CAGA-GFP viability, ATP luminescence, 18 h; Potency, µM (doses to about 46.1 µM), for the others: at the highest dose activity change, negative = cytotoxicity, usual class: cytotoxic; 0.76% of 410,000 active; AID 588856, 2011; further: potency means the concentration at half of the fitted maximal effect
#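 CellTiter-Glo luminescence gave cytotoxicity after 18 hours at 37 degrees C. The cells were HepG2 CAGA-GFP in 1% FBS DMEM, stimulated with 500 pg/mL TGF-beta after compound addition. %Activity was normalised to no-cell wells (complete cell-killing) and DMSO (no toxicity), and curves were fitted and classified.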
# IL1B secr inh: qHTS for Inhibitors of Inflammasome Signaling: IL-1-beta AlphaLISA Primary Screen. THP-1 LPS/ATP IL-1B secretion, AlphaLISA, 16 h; active compounds read low. 4.7% of 360,000 active. activity change, % at 57.5 µM. AID 743279, 2014; in the data active means activity change below about -50%; inconclusive means mostly about -30% to -49%; further: on the % scale 0 is the no-effect control and ±100 the full control effect
#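 THP-1 cells pretreated 1 hr with compounds (up to 57.5 uM final), then stimulated with LPS (250 ng/mL final) plus ATP (1.25 mM final); secreted IL-1B measured by AlphaLISA after 16 hr, decreased signal indicating inhibition.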
# TGFb SMAD3 inh: qHTS for Inhibitors of TGF-b; HepG2 CAGA-GFP TGF-b/SMAD3 reporter, GFP fluorescence, 18 h; TGF-beta stimulated, 500 pg/mL final; Potency, µM (highest dose often 46.1 µM), without a hit: at the highest dose activity, negative = inhibition, hits mostly inhibitors; 1.2% of 410,000 active; AID 588855, 2011; further: potency means the concentration at half of the fitted maximal effect; on the % scale 0 is the no-effect control and ±100 the full control effect; nearly all actives have a fitted effect of over 65% in size
#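 HEPG2 CAGA-GFP cells (1000/well, DMEM with 1% FBS) were pre-incubated 2 h at 37 degrees C, given compound by pin tool, then stimulated with TGF-beta at 500 pg/mL final for 18 h before per-cell GFP fluorescence imaging.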
# * = called active by the depositor; i = inactive; ? = inconclusive; nt = no result given. In the library only some 5.7% were active in any assay of this set; here they are far more common. Unless noted, the call rests on the fitted dose curve; in most records, active means well fitted curve in the direction sought with a large enough effect; inconclusive means small, poorly fitted or top-dose-only effect, or another doubt; inactive means no such curve, though single readings can be large; an effect the other way counts as inactive or inconclusive.
SMILES,S2 tox,ATXN2 expr inh,HepG2 viability,IL1B secr inh,TGFb SMAD3 inh
CCN(CC)CCOC(=O)CCc1cccc2ccccc12,?,4.5%,5.0%,0.0,-0.4%
S=C(NCCCc1ccccc1)NC1CCCCC1,i,-15.3%,-28.0%,-88.7*,?
Cc1ccc(S(=O)(=O)Nc2ccc3c(c2)nc(CCN2CCCC2)n3C)cc1,i,18.1%,-7.1%,-76.0*,?
Cc1cccc(N(CC(=O)Nc2c(C)n(C)n(-c3ccccc3)c2=O)S(C)(=O)=O)c1C,i,-1.5%,-4.8%,-21.4,2.82µM*
COc1ccc(C(=O)c2cnc3ccc(C)cc3c2S(=O)(=O)c2ccccc2)cc1,?,?,-13.9%,nt,10.3%
COCCNc1nc(NCCOc2ccccc2Cl)c2sc(-c3ccccc3)cc2n1,?,0.0%,14.1µM*,-59.6*,?
CCOc1ccc(-c2cc(CCCC(=O)NCCc3ccc(SC)cc3)no2)cc1,?,?,-0.2%,nt,-7.7%
COc1cccc(CNC(=O)c2ccc(CN3CC(=O)N4CCCCC4C3=O)cc2)c1 (stereo not drawn),nt,nt,-13.2%,nt,-0.3%
COc1cc(C)c2sc3ccccc3c(=O)c2c1NCCN(C)C,nt,nt,-124.5%,nt,?
Cc1ccc(-n2nnnc2SCC(=O)NCC2(N3CCCCC3)CCCCC2)c(C)c1,i,-11.6%,-30.4%,-57.3*,0.9%
Clc1cccc(-c2nnc(SC/C=C/c3ccccc3)n2Cc2ccco2)c1,?,?,-27.1%,-84.4*,?
Cc1ccc(Cn2c(=O)n(-c3cc(C)cc(C)c3)c(=O)c3oc4ccccc4c32)cc1,nt,nt,-5.4%,nt,1.1%
CCOc1ccc(-c2cn3c(n2)sc2cc(C(=O)NCCc4ccc(OC)c(OC)c4)ccc23)cc1,nt,nt,-42.1%,nt,-19.3%
COc1cccc(N2CCN(C(=O)c3ccc(CS(=O)c4ccccc4Cl)o3)CC2)c1 (stereo not drawn),i,-0.5%,-34.7%,55.2,11.2µM*
COc1cc(OC)c(CN2CCC(CO)(CCOc3ccccc3)CC2)c(OC)c1,i,-21.7%,-35.2%,-70.3*,-11.4%
Cc1ccc(C(=O)NCCc2cccc(Cl)c2)cc1[N+](=O)[O-],i,7.3%,0.0%,-56.5*,-8.2%
CCc1ccccc1OCC(=O)OCC(=O)Nc1cc(C)on1,i,-2.9%,3.16µM*,4.5,10.3%
O=[N+]([O-])c1ccc(-c2ccc(C=Nc3cccc4ccccc34)o2)cc1,i,12.0%,-8.1%,-4.0,6.5%
Cc1ccc(S(=O)(=O)N2CCCC2)cc1[N+](=O)[O-],i,-8.7%,1.5%,4.8,0.0%
CCC(C(=O)NC1CCCCC1)n1c(SCc2cccc(F)c2)nc2ccncc21 (stereo not drawn),?,-10.9%,-25.8%,-6.7,?
C=C1CCC(O)C2(C)CCC3C(C)C(=O)OC3C12O (stereo not drawn),i,8.0%,16.5%,18.9,0.0%
CNC(=S)N/N=C/c1ccc(-c2cccc(C(=O)O)c2)o1,i,39.7%,11.2µM*,19.1,18.0%
COc1ccc(-c2csc(Nc3ccc(C)cn3)n2)cc1,i,40.9%,12.6%,-67.5*,3.3%
COc1cccc(/C=N/Nc2nc(N3CCCC3)nc(N3CCCC3)n2)c1O,i,4.6%,0.8%,-100.3*,-20.3%
CCCC(CC)Sc1nc2c([nH]1)c(=S)n(C)c(=O)n2C (stereo not drawn),i,-28.2%,-0.6%,35.2,7.94µM*
SMILES,S2 tox,ATXN2 expr inh,HepG2 viability,IL1B secr inh,TGFb SMAD3 inh
NCC12CC3CC(C1)CC(c1ccc(Cl)cc1)(C3)C2,nt,nt,-7.2%,-89.3*,?
COc1ccccc1CNC(=O)c1cc2ccc3ccc(C)[nH]c3c2n1,i,?,-29.6%,nt,?
Cc1ccc(OCCNCc2ccccc2)c(C)c1,i,-1.1%,-24.5%,-7.5,16.8%
CC(C)N1CCN(c2ccc(OC[C@H]3CO[C@](Cn4cncn4)(c4ccc(Cl)cc4Cl)O3)cc2)CC1,?,?,12.6µM*,-24.2,?
CCCCNc1nnc(SCC(=O)N2CCN(S(=O)(=O)c3ccc4ccccc4c3)CC2)s1,i,-17.2%,-17.3%,-54.4*,-22.9%
CCC1CN(CC(=O)NC(c2ccccn2)C(F)(F)F)Cc2cc(OC)ccc2O1 (stereo not drawn),i,nt,nt,nt,nt
Cc1ccc(N2C(=O)[C@@H]3[C@H](C2=O)C2CCCN2[C@@H]3C(=O)c2ccccc2)cc1 (stereo partly drawn),?,11.8%,-61.7%,-7.6,?
CC1Cc2ccccc2N1S(=O)(=O)c1cnc(Cl)c(Cl)c1 (stereo not drawn),?,nt,-85.7%,?,?
CC(=O)c1cccc(NC(=O)Nc2sc3nc4n(c(=O)c3c2C)CCC(C)CC4)c1 (stereo not drawn),i,2.3%,-3.2%,nt,8.9%
COc1cccc(NC(=O)c2oc3ccccc3c2NC(=O)Cc2cccc(C)c2)c1,i,-5.4%,-29.0%,nt,-9.8%
CC1=C(C(=O)N2CCOCC2)CC(CC(=O)NC(c2ccccc2)c2ccccc2)C(=O)N1CCC1=CCCCC1 (stereo not drawn),i,-11.5%,0.1%,-18.7,-3.0%
O=C1CCC[C@@H]2C[C@@]3(C[C@@H]4CCN1[C@H]24)Nc1cc([N+](=O)[O-])ccc1NC3=NCc1ccccc1,nt,nt,50.3%,nt,4.3%
COCCCNC(=O)c1c(N)n(-c2cccc(S(N)(=O)=O)c2)c2nc3ccccc3nc12,nt,-19.0%,-1.4%,-52.5*,?
COc1ccc2c(c1)OC[C@H]1[C@H]2N2C(=O)c3cc(F)ccc3NC(=O)[C@@]2(C)[C@H]1c1ccccc1,i,-13.6%,7.5%,-62.3*,-16.2%
CC(=O)Nc1ccc(N=c2cc([N+](=O)[O-])cc(Cl)n2O)cc1,i,-26.6%,-50.2%,-53.2*,?
COc1ccc(-c2nc3c(=O)n(C)c(=O)nc-3n(C)n2)cc1,nt,nt,0.562µM*,nt,0.355µM*
COCCCn1c(=N)c(C(N)=S)cc2c(=O)n3cccc(C)c3nc21,?,-17.7%,-16.4%,-68.2*,-2.3%
CC1=C(C(=O)N(C(C)C)C(C)C)CC(CC(=O)NCc2ccco2)C(=O)N1Cc1ccc(C(C)(C)C)cc1 (stereo not drawn),?,?,-31.8%,-23.1,17.8µM*
O=C(CSc1nc2c([nH]c3ccccc32)c(=O)n1-c1ccc(F)cc1)N1CCCCCC1,i,2.2%,-33.3%,nt,1.0%
COc1ccc(C2C(=O)N(C3CCC(C)CC3)CC(=O)N2C2CCCCC2)cc1OC (stereo not drawn),nt,nt,1.0%,nt,-2.0%
COc1cccc(Cn2c(CNS(=O)(=O)c3ccc(C(C)(C)C)cc3)nc3cccnc32)c1,nt,nt,-23.1%,nt,?
CC(=O)Nc1ccc(NC(=O)c2nc(S(=O)(=O)Cc3ccc(F)cc3)ncc2Cl)cc1,nt,nt,3.98µM*,nt,2.82µM*
CCCCN1C(=O)C(CC(=O)NCc2cccc3ccccc23)CC(C(=O)N2CCCCCC2)=C1C (stereo not drawn),?,-34.5%,nt,-55.4*,nt

# Screening results (PubChem BioAssay)
